Hits are enriched below; roughly 2.4% of the tested compounds scored in any of these assays.
CHT PAM: allosterically activates the human high affinity choline transporter. Q9GZV3. CHT-expressing cells, membrane potential dye, choline EC20; hits give high values; LV-AA mutant CHT in HEK293 cells. B-score at 10 µM. 310,000 compounds, 0.49% hits;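 active = initial fluorescence not abnormally high and integrated response B-score, plate-corrected, over 3 SD above library mean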
CHT inh: human CHT choline transport inhibition. Q9GZV3. CHT-expressing cells, membrane potential dye, choline response; hits give low values. B-score at 10 µM. 310,000 compounds, 0.86% hits. AID 488975;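 active = B-score over 3 SD under the library average, and starting fluorescence ratio not unusually high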;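 also: choline stimulus applied at its EC90 after an EC20 pre-addition; B-score computed on integrated fluorescence ratio after choline addition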
TMEM16A act: activators or potentiators of mouse TMEM16A chloride channel | Q8BHY3 | HEK293 TMEM16A/YFP-H148Q/I152L, iodide quench fluorescence; hits give low values | B-score at 10 µM | 340,000 compounds, 0.3% hits;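 active = fluorescence-ratio B-score plate-corrected deviation score at least 3 library SD below zero, with starting fluorescence score within 5 deviations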;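 also: channel opened by trigger with iodide after compound preincubation; score built on the fluorescence ratio of max minus min over baseline; more negative score means more quench and so TMEM16A activation or potentiation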
ANO1 block: inhibitors of mouse TMEM16A calcium-activated chloride channel. HEK293 TMEM16A/YFP iodide influx fluorescence, ionomycin. normalized B-score (activity score, 25-100; higher = stronger inhibition) at 10 µM. Q8BHY3. 310,000 compounds, 1.2% hits. AID 588511;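 active = ratio plate-corrected score three or more library SD toward inhibition, starting fluorescence score within five deviations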;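 also: score derived from kinetic fluorescence span divided by baseline fluorescence per well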
CHT activ conf: confirmation of human choline transporter (CHT) activators. shares compounds with CHT PAM. AID 504833. CHT-expressing cells, membrane potential dye fluorescence (FDSS); % of choline EC20–EC90 response window; HEK293 expressing CHT LV-AA mutant; choline added at its EC20. activation, % at 10 µM. 2,500 compounds, 91% hits;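 active = primary screen active, with duplicate mean activation above negative control mean plus 3 SD, cut at about 11% in these data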
HEK293 MP dye: CHT activator counter-screen hit in parental HEK293 cells. shares compounds with CHT PAM. membrane potential dye fluorescence (FDSS); measured after EC20 choline addition. ratio readout change at 10 µM, hits read low. 2,500 compounds, 62% hits. AID 623908;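 active = duplicate-averaged ratio beyond 3 SD from buffer wells, up or down, though filed actives are nearly all decreases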
* = called active by the depositor; i = inactive; / = no result given.

SMILES	CHT PAM	CHT inh	TMEM16A act	ANO1 block	CHT activ conf	HEK293 MP dye
CCN(Cc1ccccc1)C(=O)c1nn(-c2ccc(OC)cc2)c(=O)c2c1c1ccccc1n2C	i	i	i	i	46*	i
CCOC(=O)c1c(-c2ccccc2)csc1NC(=O)CSc1nncs1	i	i	i	i	28*	i
CCCN(CCC)C1=CC(=[N+]2CCCC2)CC(C)(C)C1	12*	i	i	i	35*	i
COc1cccc(N2CCN(S(=O)(=O)c3cn(C)cn3)CC2)c1	i	i	i	i	/	/
O=C(/C=C/c1ccc(-c2ccccc2[N+](=O)[O-])o1)c1ccccc1	i	i	i	i	/	/
CCOC(=O)c1c(NC(=O)c2ccco2)n(C2CCCCC2)c2nc3ccccc3nc12	7.3*	i	i	i	42*	i
CC1(C)Cc2c(C#N)c(OCC(=O)c3ccc(Cl)cc3)nc(-c3ccco3)c2CO1	13*	i	i	i	9	i
CC(Oc1ccc(Cl)cc1Cl)C(=O)NNC(=O)[C@@H]1CCCC[C@@H]1C(=O)O (some centres not stated)	i	i	i	i	/	/
COc1ccc(C(=O)OCC(N)=O)cc1[N+](=O)[O-]	i	i	i	i	/	/
O=C(CSc1ccc2nnc(-c3cccnc3)n2n1)NCC1CCCO1 (configuration not stated)	i	i	i	i	11*	i
CCn1c(SCC(=O)Nc2nc(-c3ccccc3)cs2)nnc1-c1ccccc1	i	i	i	i	/	/
OCC1(Cc2ccccc2)CCN(Cc2cnc(-c3cccc4ccccc34)nc2)CC1	i	i	i	i	/	/
COc1ccc(Cl)cc1NC(=O)CN(C)C(=O)c1cc(-c2ccncc2)nc2ccccc12	7.8*	i	i	i	49*	i
Cn1c(=O)c2c(nc(N3CCOCC3)n2CCSc2ncccn2)n(C)c1=O	8.6*	i	i	i	75*	-79*
O=C(N/N=C/c1cccc(Oc2ccccc2)c1)c1ccc(O)cc1O	i	i	i	i	/	/
O=C(COc1ncnc2ccccc12)Nc1ccc(Cl)c([N+](=O)[O-])c1	i	i	i	i	/	/
O=C(CCC1CCCCC1)NCCN1C2=NC[C@H](Cc3ccccc3)N2C[C@H]1Cc1ccc(O)cc1	6.8*	i	i	i	40*	i
CC[n+]1c(/C=C/c2ccc(OC(C)=O)c(OC)c2)ccc2ccccc21	7.2*	i	i	i	45*	-74*
CC(C)CCN1C(=O)c2ccc(C(=O)NCc3ccccn3)cc2C1=O	i	i	i	i	/	/
O=C(O)c1c2c(nc3ccc(S(=O)(=O)N4CCC(C(=O)NCc5ccc(Cl)cc5)CC4)cc13)CCCC2	i	i	i	i	/	/
COc1ccccc1CC(=O)Nc1ccc2[nH]ncc2c1	i	i	i	i	/	/
O=C(COC(=O)c1cc([N+](=O)[O-])ccc1N1CCOCC1)Nc1ccc(Cl)cn1	6.8*	i	i	i	20*	i
COc1ccccc1-n1cnc2cc(NCc3cccs3)ccc21	7*	i	i	i	59*	i
O=C1CCN(S(=O)(=O)c2ccccc2)CCN1CCOCc1ccc(F)cc1	i	i	i	i	/	/
CCCCc1c(CCC)c(=N)c2ccccc2n1C	9.4*	i	i	i	65*	-26*
SMILES	CHT PAM	CHT inh	TMEM16A act	ANO1 block	CHT activ conf	HEK293 MP dye
CC(C)(C)n1nnnc1C(c1ccc(C(F)(F)F)cc1)N(Cc1ccc(F)cc1)Cc1ccco1 (configuration not stated)	12*	i	i	i	31*	i
CCN1CCN(c2nc3ccccn3c(=O)c2C=O)CC1	i	i	i	i	57*	-51*
COc1ccc(C(=O)c2c(N)sc3c2CCN(C)C3)cc1	8.3*	i	i	i	41*	-53*
CC(C)n1c(O)c(N=NC(=O)Cn2ccc(C(F)(F)F)n2)c2ccccc21	i	i	i	i	/	/
CCCC(=O)N1c2ccccc2C(=C2SC(C(=O)OC)=C(C(=O)OC)S2)C(=S)C1(C)C	i	i	i	i	20*	i
O=C1/C(=C\c2ccco2)SC(=S)N1c1ccccc1	i	i	i	i	/	/
CCOC(=O)c1c[nH]c2nc(C)ccc2c1=O	10*	i	i	i	63*	-63*
O=C(Nc1ccc2nccnc2c1)c1cnccn1	7.5*	i	i	i	53*	-58*
C/C(=N\NC(=O)c1ccccc1)c1cccc(Br)c1	i	i	i	i	5	i
CC(C)(C)c1nnc2sc(SCC(=O)N3CCCc4ccccc43)nn2c1=O	i	i	i	i	/	/
O=C(COC(=O)c1ccc2c(c1)OCCO2)NCCc1ccc(F)cc1	/	/	i	/	/	/
O=[N+]([O-])c1cccc(-c2cc3cccc[n+]3cc2-c2cccc([N+](=O)[O-])c2)c1	14*	i	i	i	77*	-75*
O=C(c1cccc([N+](=O)[O-])c1)c1ccc2c(c1)OCCOCCOCCO2	i	i	i	i	/	/
CCOC(=O)NC(Nc1sc2c(c1C(=O)OC)CCN(C)C2)(C(F)(F)F)C(F)(F)F	7.6*	i	i	i	8	-50*
Cn1c2c(c(=O)n(C)c1=O)C(C(F)(F)F)(C(F)(F)F)N=C(C1CCCCC1)N2	i	i	i	i	/	/
O=C(CCc1ccccc1)Nc1ccc(F)cc1F	i	i	i	i	/	/
Brc1c(-c2ccc3c(c2)OCO3)nc2ncccn12	6.3*	i	i	i	45*	-46*
CCCCCCC[C@H](N)[C@H](O)C(=O)N(C)[C@@H](CCS(C)=O)C(=O)N[C@@H](Cc1ccc(O)cc1)C(=O)N[C@@H](Cc1ccc(O)cc1)C(=O)O (some centres not stated)	i	i	i	i	/	/
Cn1cnc2c(ncn2C2OC(CO)C(O)C2O)c1=S (configuration not stated)	/	/	i	/	/	/
COc1ccc(/C=N/N(c2ccccc2)c2ccccc2)cc1O	i	i	i	i	/	/
O=[N+]([O-])c1ccc(O)c(-c2nn[nH]n2)c1	i	i	i	i	/	/
O=C1CSC(c2ccccc2F)N1c1ccccc1 (configuration not stated)	i	i	i	i	/	/
CC(CC(F)(F)F)N1CCC(n2nccc2NC(=O)CCCc2ccccc2)CC1 (configuration not stated)	i	i	i	i	-3	i
Cc1cc(N2CCCC2)nc2ccc(NC(=S)NC(C)C)cc12	i	i	i	i	21*	-51*
